Hit rate of the full screen: of about 320,000 compounds, about 22,000 (6.9%) were called active. Another 27% or so got no clear call; they are omitted. Calls come from the whole dose curve; as a rule, active = well fitted inhibition curve with a large enough effect; inconclusive = small, poorly fitted or top-dose-only effect, or another doubt; inactive = no such curve, though single readings can be large or run the other way. What follows is part of a selection rich in actives, with near analogues and random picks from the rest.
% is set by controls: 0 for no effect and ±100 for the full control effect; potency is the fitted concentration of half-maximal effect.

This experiment can be described thus: Primary qHTS for delayed death inhibitors of the malarial parasite plastid, 96 hour incubation. As to conditions: P. falciparum luciferase reporter growth; series mostly up to 28.7 µM; activity change, negative = inhibition: at the top concentration. The source says: The goal of this screen is to discover new antimalarial compounds that act by inhibiting the development of the apicoplast in the malarial parasite Plasmodium falciparum. The biochemical processes that make this organelle essential for erythrocytic stage parasites are not well understood. However, antibiotics such as azithromycin and tetracycline, which target the apicoplast translational machinery, have a potent antimalarial effect.
We have developed a cell-based assay that measures parasite growth based on the expression of an integrated copy of a firefly luciferase reporter. To detect small molecules that cause this "delayed death" phenotype, erythrocytes infected with the luciferase-expressing parasites were incubated with compounds for either one or two generations, corresponding to 48 and 96 hours, respectively. Compounds that inhibit parasite growth in the second generation, but not the first, should be enriched in antimalarials that target the apicoplast. Growth inhibition is detected by a decrease in luciferase activity.
Assay Provider: David Fidock and Eric Ekland, Columbia University
Keywords: NIH Roadmap, MLPCN, MLI, MLSMR, qHTS, NCGC, qHTS, malaria, luciferase, viability
Four microliters of infected erythrocytes (2% hematocrit, 0.05% parasitemia final concentration) in culture medium were dispensed and the plates incubated for 96 hours at 37 C in 5% CO2. Two microliters of luciferase detection reagent was added and luminescence was detected by a ViewLux (PerkinElmer) reader.
With `CC(NC(=O)COc1ccc(-c2ccccc2)cc1)C1CCCO1` (configuration not stated), the “activity change, negative = inhibition” value is 38.1% (inactive).
On to `CCCCCn1c(=O)[nH]c2cc(C(=O)NCCCN3CCCCC3C)ccc2c1=O` (configuration not stated), for which the “activity change, negative = inhibition” value is 11.9% (inactive).
On to `O=C(NNS(=O)(=O)c1ccc(Cl)cc1)C1CCN(Cc2ccccc2)CC1`, for which the “activity change, negative = inhibition” value was 85.3% (inactive).
For the molecule `Cc1cccc(C2=N/C(=C/c3cccs3)C(=O)O2)c1`, the “activity change, negative = inhibition” value was -19.3% (inactive).
Same read-out and setting: the figure for `COc1ccc(C(=O)O)cc1S(=O)(=O)NCc1cccnc1` is -0.745% (inactive); for `CC1(C(=O)OCC(=O)Nc2ncc(Cl)cc2Cl)CC1(Cl)Cl` (configuration not stated) it is -1.88% (inactive); for `O=S(=O)(c1ccc(SCc2ccccc2)nc1)N1CCCCCC1` it is 5.66% (inactive).
For the molecule `CCCCNc1nc2c(c(=O)[nH]c(=O)n2C)n1CCOc1ccccc1`, the “activity change, negative = inhibition” value is -22.4% (inactive).
Still for that read-out and setting: then `CC1C(=O)Nc2ccc(S(=O)(=O)N3CCN(c4ccccc4F)CC3)cc2NC1=O` (configuration not stated), with 0.196% (inactive).
With `CCC(C)(C)n1nnnc1C(c1ccc(OC)c(OC)c1)N1CCN(C(=O)c2ccco2)CC1` (configuration not stated), the “activity change, negative = inhibition” value is -13.5% (inactive).
`COc1ccc(CCNC(=S)N2CCN(S(=O)(=O)c3ccc(F)cc3)CC2)cc1`: the Potency is 2.94 µM (active).
Consider `COc1ccccc1N1CCN(CC(=O)Nc2ccnn2C2CCCC2)CC1`, for which the “activity change, negative = inhibition” value is -16.9% (inactive).
Same read-out and setting: the figure for `C=CCn1c(SCc2c(C)noc2C)nc2sc3c(c2c1=O)CCC(C)C3` (configuration not stated) is -1.1% [at 5.75 µM] (inactive).
On to `CCOc1ccc(N(CC(=O)Nc2ccccc2F)S(=O)(=O)c2c(C)[nH]c(=O)[nH]c2=O)cc1`, for which the “activity change, negative = inhibition” value is 10.6% (inactive).
On the same count and under the same terms, the figure for `Cc1nc2sc(C(=O)c3ccccc3)c(N)c2c2c1CCCC2` is -45.8% (inactive); for `CC(C)CN(C(=O)Cn1c(=O)cnc2ccccc21)C1CCS(=O)(=O)C1` (configuration not stated) it is 0.302% (inactive).
For the molecule `COc1ccc(C(=O)/C=C/c2cccnc2)c(OC)c1`, the “activity change, negative = inhibition” value is 45% (inactive).
Turning to `COc1ccc(/C=C/C(=O)NC(=S)NN2CCCCC2c2cccnc2)cc1` (configuration not stated), the Potency was 13.1 µM (active).
Regarding `CCC(CC)c1nnc(NC(=O)C2=COCCO2)s1`, the “activity change, negative = inhibition” value is 65.7% (inactive).
As to `Cc1ccc2c(c1)N(CC(=O)NCCCN1CCCCC1)C(=O)c1cccnc1O2`, the Potency was 9.28 µM (active).
As to `CCNC(=S)N1CCN(C(=O)c2ccco2)CC1`, the “activity change, negative = inhibition” value was 46.8% (inactive).
As for `COc1ccc(C(=O)Nc2c(Cl)cc(Cl)cc2C(=O)N2CCC(C)CC2)cc1`, the Potency was 13.1 µM (active).
For `COc1cc(C(CCN2CCN(c3ccccc3)CC2)c2c(OC)cc(OC)c3ccc(=O)oc23)cc(OC)c1OC` (configuration not stated), the Potency was 8.28 µM (active).
`COc1ccc(-n2c(SCC(=O)OC(C)C)nnc2-c2ccccn2)cc1`: the Potency was 2.08 µM (active).
On to `O=C(NCCN1C(=O)S/C(=C\c2cccnc2)C1=O)c1cccc(OC(F)F)c1`, for which the “activity change, negative = inhibition” value was -27.2% (inactive).
For the molecule `CC(=O)n1cc([C@@H]2C=C(C(=O)N3CCN(Cc4ccc5c(c4)OCO5)CC3)O[C@H](OCc3ccc(CO)cc3)C2)c2ccccc21`, the Potency is 1.65 µM (active).
Turning to `CCOc1ccccc1NC(=O)COc1ccc(S(=O)(=O)N2CCCC2)cc1`, the Potency is 8.28 µM (active).
With `Cc1ccc(-n2ncc3c(=O)[nH]cnc32)c(C)c1`, the Potency is 14.7 µM (active).
`N#Cc1c(C(F)(F)F)cc(-c2ccccc2)nc1SCC(=O)N1CCOCC1`: the “activity change, negative = inhibition” value is 20.9% (inactive).
Regarding `Cc1cccc(CC(=O)Nc2c3c(nn2-c2cccc(Cl)c2)CS(=O)C3)c1` (configuration not stated), the “activity change, negative = inhibition” value was 37.9% (inactive).
For `O=C(c1c(F)cccc1F)N1CCN(c2ncc(Br)cn2)CC1`, the “activity change, negative = inhibition” value was 8.96% (inactive).
Turning to `CCOC(=O)c1c(NC(=O)CSc2nccc(=O)[nH]2)sc(C)c1C`, the “activity change, negative = inhibition” value was -0.0024% (inactive).
Regarding `Cc1ccc(C)c(NS(=O)(=O)c2c(C)[nH]c(C)c2C(=O)N2CCCCC2)c1`, the “activity change, negative = inhibition” value was 29.7% (inactive).
Turning to `Cc1ccc(NC(=O)c2cc3ccccc3o2)cc1`, the “activity change, negative = inhibition” value is 15.5% (inactive).
For the molecule `CN(C)S(=O)(=O)c1ccc(Cl)c(NC(=O)COC(=O)CC(NC(N)=O)c2ccc(Cl)cc2)c1` (configuration not stated), the “activity change, negative = inhibition” value is 5.17% (inactive).
As for `O=C(c1ccco1)N1CCN(C(=O)C2CC(c3ccc(F)cc3)=NO2)CC1` (configuration not stated), the Potency was 7.38 µM (active).
Consider `O=C(Oc1ccc([N+](=O)[O-])cc1)c1ccc(Cl)c(S(=O)(=O)N2CCCCC2)c1`, for which the “activity change, negative = inhibition” value is -10.5% (inactive).
For the molecule `NS(=O)(=O)c1ccc(Nc2nc(-c3ccccc3)cs2)cc1`, the “activity change, negative = inhibition” value was 20.4% (inactive).
For the molecule `O=C(Nc1cccc(-c2nc3ccccc3[nH]2)c1)c1ccc(C(=O)Nc2cccc(-c3nc4ccccc4[nH]3)c2)cc1`, the Potency is 0.37 µM (active).
As for `C=CCN(C(=O)Nc1ccc2c(c1)nc(C)n2C)c1ccccc1`, the “activity change, negative = inhibition” value is 128% (inactive).
With `CCC1Sc2ccc(S(=O)(=O)CCC(=O)NCc3cccs3)cc2NC1=O` (configuration not stated), the “activity change, negative = inhibition” value was 6.87% (inactive).
Still for that read-out and setting: then `CCn1c(=N)n(CC(=O)c2cccc(OC)c2)c2ccccc21`, with 48.5% (inactive).
In the case of `CC(=O)c1nnn(-c2ccc(Cl)cc2C#N)c1C`, the “activity change, negative = inhibition” value is 0.592% (inactive).
Consider `CC(=O)NC(CC(=O)Nc1cccc(S(=O)(=O)N2CCCC2)c1)c1ccccc1` (configuration not stated), for which the “activity change, negative = inhibition” value is -13.5% (inactive).
For `[O-][N+]12CCCCC1CCCC2CO` (configuration not stated), the “activity change, negative = inhibition” value is 2.61% (inactive).
Take `CC(OC(=O)CCC(=O)c1ccccc1)C(=O)Nc1ccc(F)cc1` (configuration not stated): the “activity change, negative = inhibition” value is 4.68% (inactive).
With `CC(C)Oc1ccc(S(=O)(=O)N2CCOCC2)cc1NC(=O)C1CCCC1`, the Potency was 11.7 µM (active).
As for `COc1cc(NC(=O)c2ccccc2)c(OC)cc1NC(=O)Cc1ccccc1`, the “activity change, negative = inhibition” value is 177% (inactive).
In the case of `CCOC(=O)N1CCN(C(=O)COC(=O)c2cccc(S(C)(=O)=O)c2)CC1`, the “activity change, negative = inhibition” value is 13.7% (inactive).
Consider `COC(=O)/C(NC(C)=O)=C(\C)c1ccc(Cl)cc1`, for which the “activity change, negative = inhibition” value is 15.3% (inactive).
As to `CCOc1ccc(C)cc1S(=O)(=O)NC1CCCCCC1`, the “activity change, negative = inhibition” value is -19.9% (inactive).
Same read-out and setting: the figure for `COc1ccccc1N1CCN(CC(=O)NC(=O)NCc2ccco2)CC1` is 27.5% (inactive); for `CCOC(=O)c1c(NC(=S)NC(=O)/C=C/c2cccs2)sc(C)c1C` it is 0% (inactive).
Still for that read-out and setting: the figure for `COc1ccc(F)cc1C(=O)COC(=O)c1n[nH]c(=O)c2ccccc12` is -26.4% (inactive).
As for `O=C(CSC1=NS(=O)(=O)c2cc(F)ccc2N1)Nc1ccccc1F`, the “activity change, negative = inhibition” value is 60.3% (inactive).
Regarding `Cc1ccc(S(=O)(=O)Nc2nc(CN3CCOCC3)nc3sc(C)c(C)c23)cc1`, the “activity change, negative = inhibition” value was 1.88% (inactive).
For the molecule `O=C(CNC(=O)Cc1ccccc1)N=Nc1c(O)[nH]c2ccc(Br)cc12`, the “activity change, negative = inhibition” value is 0.113% (inactive).
With `CCCCn1c(-c2cccc(C)c2)nc2cc3[nH]c(=O)c(C(C)C)nc3cc21`, the Potency is 4.15 µM (active).
For `Cc1cccc(C)c1NC(=O)NC1=CCCN1C`, the “activity change, negative = inhibition” value was -17.3% (inactive).
In the case of `CC(=O)c1ccccc1OCc1ccc(C(=O)c2ccccc2)cc1`, the “activity change, negative = inhibition” value was -97.2% (inactive).
For `CC(=O)Nc1cccc(OCC(=O)/C=C2\N(C)c3ccccc3C2(C)C)c1`, the Potency is 0.828 µM (active).
In the case of `Cc1cc(C)cc(NC(=S)NCCCN2CCOCC2)c1`, the “activity change, negative = inhibition” value is 2.48% (inactive).
Consider `COc1ccc(C(=O)NC(C)Cn2nc(C)cc2C)cc1OC1CCN(C(C)=O)CC1` (configuration not stated), for which the “activity change, negative = inhibition” value is 26% (inactive).
On to `Cc1ccccc1NC(=O)Cn1c(=O)n(CC2CCCO2)c(=O)c2ccccc21` (configuration not stated), for which the Potency was 2.33 µM (active).
For the molecule `CCOC(=O)C1CCN(c2ncnc3c2c(-c2ccccc2)cn3-c2ccc(C)cc2)CC1`, the “activity change, negative = inhibition” value was -13.3% (inactive).
Same read-out and setting: then `Cc1cc(C)n2nc(C(=O)OC(C)C(=O)c3cc(C)c(C)cc3C)nc2n1` (configuration not stated), with 46.2% (inactive); and `O=C(OCC(=O)N1CCCC1=O)c1cc(S(=O)(=O)N2CCOCC2)ccc1Cl`, with 16.7% (inactive).
